# ± gives the standard deviation of the averaged measurements.
# Test system: (+)-trans-4-thujanol A-neuron OSN class
# Assay: net action potential response of A-neuron (blank-subtracted) (spikes/s (Hz)); higher = stronger excitation
# Conditions: 10 µg on filter paper; neuron: A neuron (large spike amplitude)
# Method: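 Single sensillum recordings from antennal olfactory sensilla of live adult Ips typographus. Each compound was 10 µg in paraffin oil on filter paper, delivered as a 0.5 s puff. Net response = spikes in the first 0.5 s of response minus the 0.5 s pre-stimulus count, doubled to give Hz, with blank response subtracted. Values are for the large-spike A-neuron class of each of seven sensillum types that co-house the lanierone B-neuron; N = 1-4 sensilla, averaged.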
row,Structure (SMILES),net action potential response
1,C=CCc1ccc(OC)cc1 [Estragole],1 ± 2
2,Cc1ccccc1 [Toluene],0.5 ± 2.5
3,O=Cc1ccccc1 [Benzaldehyde],-0.5 ± 1.9

# From the supplement of paper PMC11577813, “Eurasian spruce bark beetle detects lanierone using a highly expressed specialist odorant receptor, present in several functional sensillum types” (BMC Biology, 2024)
